Test results reported in PubChem BioAssay.
The source made the active and inactive calls.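 The calls were made as follows, unless noted: active = mean inhibition above 46.68%, the untreated control wells mean plus 3 SD; inactive = the rest.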

Assays:
[1] = target: Nuclear receptor coactivator 1 (Homo sapiens) (UniProt Q15788); test: NCOA1 GAL4-fusion reporter inhibition – cell-based, luminescence, quadruplicate, confirmation (AID 588820); conditions: HEK293 GAL4-SRC1 luciferase reporter, at 3.6 µM, active compounds read high;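 also: 0% = DMSO wells and 100% = gossypol 36 µM treated wells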
Sequence of Nuclear receptor coactivator 1 (Homo sapiens) (Q15788 whole entry, looked up, the tested form may be a part): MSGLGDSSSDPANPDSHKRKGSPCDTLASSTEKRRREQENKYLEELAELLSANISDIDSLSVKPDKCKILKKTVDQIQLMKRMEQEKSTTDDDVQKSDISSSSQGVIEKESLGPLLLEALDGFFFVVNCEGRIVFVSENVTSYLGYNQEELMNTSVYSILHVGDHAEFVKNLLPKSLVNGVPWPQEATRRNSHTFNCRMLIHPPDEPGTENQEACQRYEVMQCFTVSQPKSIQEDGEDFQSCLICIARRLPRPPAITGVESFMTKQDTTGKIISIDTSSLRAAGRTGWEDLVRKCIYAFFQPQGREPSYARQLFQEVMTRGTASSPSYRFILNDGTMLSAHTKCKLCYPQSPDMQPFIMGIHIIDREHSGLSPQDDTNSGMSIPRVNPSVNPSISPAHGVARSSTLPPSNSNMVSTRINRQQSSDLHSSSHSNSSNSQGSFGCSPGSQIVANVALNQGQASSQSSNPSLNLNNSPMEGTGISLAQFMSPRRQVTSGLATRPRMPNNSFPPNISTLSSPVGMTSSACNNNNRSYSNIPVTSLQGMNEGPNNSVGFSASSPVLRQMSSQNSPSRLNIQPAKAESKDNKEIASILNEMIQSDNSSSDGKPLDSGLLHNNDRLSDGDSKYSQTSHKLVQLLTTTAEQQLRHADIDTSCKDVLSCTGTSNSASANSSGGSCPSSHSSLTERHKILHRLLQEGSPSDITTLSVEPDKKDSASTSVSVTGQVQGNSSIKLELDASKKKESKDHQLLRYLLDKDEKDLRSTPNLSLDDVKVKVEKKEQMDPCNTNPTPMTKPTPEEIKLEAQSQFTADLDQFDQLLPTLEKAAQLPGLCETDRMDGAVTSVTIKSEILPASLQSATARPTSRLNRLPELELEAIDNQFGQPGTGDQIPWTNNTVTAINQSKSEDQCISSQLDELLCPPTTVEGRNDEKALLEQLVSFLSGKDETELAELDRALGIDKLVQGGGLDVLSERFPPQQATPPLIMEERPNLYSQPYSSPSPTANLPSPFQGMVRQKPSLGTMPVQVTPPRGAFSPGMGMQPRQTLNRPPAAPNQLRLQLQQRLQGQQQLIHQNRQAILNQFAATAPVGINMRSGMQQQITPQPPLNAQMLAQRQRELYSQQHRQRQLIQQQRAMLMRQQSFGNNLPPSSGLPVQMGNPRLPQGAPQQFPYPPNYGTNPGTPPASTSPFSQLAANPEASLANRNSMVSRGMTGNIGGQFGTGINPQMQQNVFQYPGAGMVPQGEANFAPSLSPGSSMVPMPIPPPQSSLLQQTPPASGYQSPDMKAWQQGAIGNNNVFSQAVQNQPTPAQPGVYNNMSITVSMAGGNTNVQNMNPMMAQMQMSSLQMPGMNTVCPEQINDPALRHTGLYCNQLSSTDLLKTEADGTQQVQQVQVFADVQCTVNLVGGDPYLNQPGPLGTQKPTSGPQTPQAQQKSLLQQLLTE

[2] = repression of VP16-driven luciferase reporter – cell-based, luminescence, high throughput, counter-screen for SRC1 inhibitor project (AID 588824; in the data active = inhibition above about 25%); conditions: cell-based VP16 transactivation luciferase luminescence; at 3.6 µM; active compounds read high

SMILES	inhibition [1]	inhibition [2]
COc1ccccc1CN(Cc1nc2ccccc2c(=O)[nH]1)S(=O)(=O)c1ccc2ccccc2c1	-20.3% (inactive)	-11.3% (inactive)
COC(=O)c1ccc(C(=O)N2CCCC(Nc3ccc(F)c(F)c3)C2)cc1 (stereo not drawn)	-59.6% (inactive)	-10.7% (inactive)
CN(C)c1ccncc1C(=O)Nc1ccc(F)cc1F	-3.76% (inactive)	-9.03% (inactive)
COc1cccc(NC(=O)CN(C)CC(=O)Nc2ccc(C)c([N+](=O)[O-])c2)c1	28% (inactive)	27.2% (active)
CC(=O)N1CCc2c(sc(NC(=O)C3CCCN3S(=O)(=O)c3cccs3)c2C(N)=O)C1 (stereo not drawn)	4.87% (inactive)	-1.35% (inactive)
O=C(CSc1nc2ccccc2[nH]1)Nc1cccc(S(=O)(=O)N2CCOCC2)c1	3.06% (inactive)	-4.53% (inactive)
O=C1c2cccc(OCc3ccc(F)cc3)c2CCN1Cc1ccc(F)cc1	21.3% (inactive)	33.4% (active)
CCOc1ccc(CSC(=N)N)cc1Cl	-21.1% (inactive)	9.52% (inactive)
Cc1ccc(N2C(N)=C(C#N)C3(C(=O)N(C)c4ccccc43)C3=C2CC(C)(C)CC3=O)cc1Cl (stereo not drawn)	3.57% (inactive)	14.7% (inactive)
COc1ccc(CCn2c(-c3ccco3)nc3ccccc3c2=O)cc1OC	-30.6% (inactive)	-17.7% (inactive)
COc1cccc(C(C(=O)NC2CCCC2)N(C(=O)c2ccco2)c2ccc(C(C)=O)cc2)c1OC (stereo not drawn)	-0.53% (inactive)	-9.34% (inactive)
O=S(=O)(Nc1ccc2c(c1)OCCO2)c1cccs1	1.12% (inactive)	-9.45% (inactive)
CCN(CC)S(=O)(=O)c1cc(NC(=O)C2CCN(c3ncnc4sc(C)c(C)c34)CC2)ccc1Cl	3.49% (inactive)	34.4% (active)
O=C(CNC(=O)c1ccco1)Nc1ccncc1	-25.7% (inactive)	-3.08% (inactive)
Cc1cc(C)c2nc(NNC(=O)c3ccc(S(=O)(=O)N4CC(C)CC(C)C4)cc3)sc2c1 (stereo not drawn)	32.4% (inactive)	30.2% (active)
Cc1ccc(S(=O)(=O)Nc2c(NC3CCCCC3)c3ccccc3oc2=O)c(C)c1	15.7% (inactive)	13.5% (inactive)
CCOc1ncccc1C(=O)NC(C)CCc1ccccc1 (stereo not drawn)	0.01% (inactive)	-0.39% (inactive)

SMILES	inhibition [1]	inhibition [2]
Cn1c(/C=N/NC(=O)c2ccccc2Br)nc2ccccc21	4.29% (inactive)	15.7% (inactive)
COc1ccc(-c2cn[nH]c2C)cc1	-12% (inactive)	5.39% (inactive)
CCCNC(=O)C1(C)CCCN(Cc2cccc(C#N)c2)C1 (stereo not drawn)	36.4% (inactive)	26% (active)
Cc1cccc(Oc2ncnc(N)c2[N+](=O)[O-])c1C	-14.1% (inactive)	5.89% (inactive)
CC1(C)CC(NCc2ccccc2)CCO1 (stereo not drawn)	-24.7% (inactive)	-4.92% (inactive)
CC1CC(C)CN(c2ncnc3c2cnn3-c2ccc(Cl)cc2)C1 (stereo not drawn)	-96.6% (inactive)	-50.9% (inactive)
CCOc1ccc(OCCC(=O)OCC(=O)NNC(=O)c2ccccc2)cc1	-5.67% (inactive)	-3.09% (inactive)
CCc1nc(Nc2ccncc2)c2oc3ccccc3c2n1	12.3% (inactive)	12% (inactive)
COc1cccc(/C=N/NC(=O)CSc2ccccc2C)c1O	-0.52% (inactive)	6.05% (inactive)
O=C(Nc1nc(-c2ccc(F)c(F)c2)cs1)c1cnccn1	7.57% (inactive)	-11.4% (inactive)
Cc1cccc(N2CC(C(=O)Nc3ccc(S(=O)(=O)Nc4nccs4)cc3)CC2=O)c1C (stereo not drawn)	-14.9% (inactive)	-6.59% (inactive)
CC1CCCCN1c1ncnc2ccccc12 (stereo not drawn)	18.5% (inactive)	17.9% (inactive)
O=C(Nc1ccc(S(=O)(=O)N2CCCCC2)cc1)C1CCN(C(=O)c2ccc(F)cc2)CC1	7.57% (inactive)	-1.11% (inactive)
COc1cc(OC)c(OC)cc1/C=C1\CC(C)C/C(=C\c2cc(OC)c(OC)cc2OC)C1=O (stereo not drawn)	-33.6% (inactive)	2.73% (inactive)
Cc1sc2ncn3ncnc3c2c1C	37.9% (inactive)	27.7% (active)
CCOc1cc(/C=N/Nc2nc3ccccc3[nH]2)cc(Br)c1OCC(=O)N(C)C	-9.77% (inactive)	-3.09% (inactive)
Cc1ccc2nc(C)c3c(c2c1)N(c1ccc(F)cc1)CC3	16.4% (inactive)	30.5% (active)
